# Reference: publication PMC7862700, “An all-to-all approach to the identification of sequence-specific readers for epigenetic DNA modifications on cytosine”
# Tests used:
# Experiment in all cases: DAPPL (digital affinity profiling via proximity ligation, sequencing); 10 mM Tris-HCl pH 7.5, 50 mM NaCl, 1 mM DTT, 4% glycerol, room temperature, 30 min; GST-TFs on glutathione beads, 16-mer random dsDNA library, 0.1% formaldehyde crosslink after washing; high values mean tight binding
# Conditions in all cases: protein: recombinant; tags: N-terminal GST; dsDNA, one strand shown
# [1] = target: T1, FLI1 (Homo sapiens, UniProt Q01543 1-452)
# T1 sequence: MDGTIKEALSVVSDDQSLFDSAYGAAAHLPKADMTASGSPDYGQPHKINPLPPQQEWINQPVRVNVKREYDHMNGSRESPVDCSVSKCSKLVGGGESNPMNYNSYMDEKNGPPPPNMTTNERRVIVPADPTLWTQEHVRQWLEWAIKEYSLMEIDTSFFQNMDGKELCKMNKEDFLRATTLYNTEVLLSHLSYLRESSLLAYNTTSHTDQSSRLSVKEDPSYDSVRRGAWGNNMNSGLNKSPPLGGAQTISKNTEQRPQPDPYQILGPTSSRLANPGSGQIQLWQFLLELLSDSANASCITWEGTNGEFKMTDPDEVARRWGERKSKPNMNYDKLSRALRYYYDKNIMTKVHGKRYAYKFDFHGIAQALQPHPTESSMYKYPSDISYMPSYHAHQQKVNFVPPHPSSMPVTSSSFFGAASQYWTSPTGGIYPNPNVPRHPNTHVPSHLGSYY
# Procedure, shortened: (§1)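 Sequencing on an Illumina NextSeq500 followed washing, crosslinking with 0.1% formaldehyde, proximity ligation (BsaI/T4 ligase, 1 h, 37 °C) and PCR amplification of pools that had been incubated for 30 min at room temperature with 200 nmole of a random double-stranded 16-mer DNA library in Tris/NaCl/DTT/glycerol buffer. Each pool held DNA-barcoded human transcription factors, expressed in yeast as GST fusions and captured on glutathione beads, plus a tag-only sample. Binding signal is a hexamer's read frequency for a factor divided by its frequency in the tag-only sample.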
# [2] = target: T2, ELK1 (Homo sapiens, UniProt P19419 1-428)
# T2 sequence: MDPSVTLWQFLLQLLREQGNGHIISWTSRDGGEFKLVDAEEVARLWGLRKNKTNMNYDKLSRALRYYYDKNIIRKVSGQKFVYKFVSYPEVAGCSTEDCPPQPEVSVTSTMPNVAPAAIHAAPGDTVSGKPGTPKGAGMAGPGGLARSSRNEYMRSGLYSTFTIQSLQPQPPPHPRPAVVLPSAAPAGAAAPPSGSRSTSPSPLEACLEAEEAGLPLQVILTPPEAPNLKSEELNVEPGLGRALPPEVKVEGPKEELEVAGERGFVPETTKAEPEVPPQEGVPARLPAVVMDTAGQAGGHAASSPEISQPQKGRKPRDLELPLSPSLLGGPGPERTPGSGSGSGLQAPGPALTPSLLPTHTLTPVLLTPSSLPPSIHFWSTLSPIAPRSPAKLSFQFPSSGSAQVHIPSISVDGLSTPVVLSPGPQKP
# Procedure, shortened: as §1
# [3] = target: T3, GABPA (Homo sapiens, UniProt Q06546 1-454)
# T3 sequence: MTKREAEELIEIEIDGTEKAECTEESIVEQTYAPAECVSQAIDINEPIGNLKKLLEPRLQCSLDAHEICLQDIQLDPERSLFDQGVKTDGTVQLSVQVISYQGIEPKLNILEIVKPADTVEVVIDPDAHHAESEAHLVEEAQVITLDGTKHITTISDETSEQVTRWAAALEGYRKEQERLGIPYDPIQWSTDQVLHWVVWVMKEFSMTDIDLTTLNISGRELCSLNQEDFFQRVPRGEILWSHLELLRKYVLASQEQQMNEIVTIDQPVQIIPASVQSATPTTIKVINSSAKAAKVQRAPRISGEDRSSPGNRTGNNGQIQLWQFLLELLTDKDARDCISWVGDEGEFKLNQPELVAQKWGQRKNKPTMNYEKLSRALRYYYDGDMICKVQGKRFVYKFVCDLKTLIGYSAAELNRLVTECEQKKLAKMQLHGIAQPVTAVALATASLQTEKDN
# Procedure, shortened: as §1
# [4] = target: T4, ERG (Homo sapiens, UniProt P11308 1-479)
# T4 sequence: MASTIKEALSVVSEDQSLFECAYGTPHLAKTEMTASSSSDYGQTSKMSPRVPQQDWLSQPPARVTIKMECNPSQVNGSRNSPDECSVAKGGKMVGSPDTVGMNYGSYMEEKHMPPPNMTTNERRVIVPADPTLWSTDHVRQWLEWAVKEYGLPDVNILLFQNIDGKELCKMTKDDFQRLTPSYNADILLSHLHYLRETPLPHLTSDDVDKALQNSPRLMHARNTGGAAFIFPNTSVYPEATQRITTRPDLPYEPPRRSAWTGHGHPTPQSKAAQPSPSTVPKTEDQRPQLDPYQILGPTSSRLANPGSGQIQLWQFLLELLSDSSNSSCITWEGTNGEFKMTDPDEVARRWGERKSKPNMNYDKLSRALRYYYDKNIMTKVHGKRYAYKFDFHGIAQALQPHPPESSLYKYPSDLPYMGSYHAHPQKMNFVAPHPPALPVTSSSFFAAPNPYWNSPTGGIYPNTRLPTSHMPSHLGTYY
# Procedure, shortened: as §1
# [5] = target: ELF1 (Homo sapiens, UniProt P32519 1-619)
# ELF1, sequence (P32519 whole entry): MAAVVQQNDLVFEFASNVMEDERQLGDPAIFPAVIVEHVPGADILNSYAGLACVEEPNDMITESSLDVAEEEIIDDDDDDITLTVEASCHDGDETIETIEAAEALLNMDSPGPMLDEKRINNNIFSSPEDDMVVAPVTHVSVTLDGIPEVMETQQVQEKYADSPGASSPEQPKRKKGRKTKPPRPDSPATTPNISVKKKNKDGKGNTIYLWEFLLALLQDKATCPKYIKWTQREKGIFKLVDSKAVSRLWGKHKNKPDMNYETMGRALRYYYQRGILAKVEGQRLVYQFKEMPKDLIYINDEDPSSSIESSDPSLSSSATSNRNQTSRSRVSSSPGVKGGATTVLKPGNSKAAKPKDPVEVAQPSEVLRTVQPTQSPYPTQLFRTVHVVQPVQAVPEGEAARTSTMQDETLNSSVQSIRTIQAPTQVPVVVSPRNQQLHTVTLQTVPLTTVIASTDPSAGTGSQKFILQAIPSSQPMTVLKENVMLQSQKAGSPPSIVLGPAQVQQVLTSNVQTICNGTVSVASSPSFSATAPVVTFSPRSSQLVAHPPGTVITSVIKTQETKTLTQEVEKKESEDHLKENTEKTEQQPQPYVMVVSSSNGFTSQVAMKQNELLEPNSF
# Procedure, shortened: as §1
# [6] = target: T5, EHF (Homo sapiens, UniProt Q9NZC4 1-300)
# T5 sequence: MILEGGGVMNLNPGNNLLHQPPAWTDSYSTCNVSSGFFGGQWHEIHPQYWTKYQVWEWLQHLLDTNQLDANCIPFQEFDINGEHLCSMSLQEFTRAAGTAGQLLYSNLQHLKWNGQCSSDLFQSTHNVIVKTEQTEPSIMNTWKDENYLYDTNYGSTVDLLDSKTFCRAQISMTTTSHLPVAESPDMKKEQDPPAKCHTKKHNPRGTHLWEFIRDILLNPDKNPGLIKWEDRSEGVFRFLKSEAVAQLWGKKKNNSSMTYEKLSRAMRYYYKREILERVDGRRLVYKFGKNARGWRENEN
# Procedure, shortened: as §1
# [7] = target: SPI1 (Homo sapiens, UniProt P17947 1-270)
# Procedure, shortened: as §1
# [8] = target: SPIB (Homo sapiens, UniProt Q01892 1-262)
# SPIB, sequence (Q01892 whole entry): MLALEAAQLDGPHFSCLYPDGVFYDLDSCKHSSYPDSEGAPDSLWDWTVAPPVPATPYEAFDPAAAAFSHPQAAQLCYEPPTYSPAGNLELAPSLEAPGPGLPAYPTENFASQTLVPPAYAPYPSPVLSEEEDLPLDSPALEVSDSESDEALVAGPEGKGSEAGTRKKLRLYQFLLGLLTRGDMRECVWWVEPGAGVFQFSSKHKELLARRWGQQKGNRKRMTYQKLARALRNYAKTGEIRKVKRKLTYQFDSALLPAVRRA
# Procedure, shortened: as §1
# [9] = target: T6, ELK3 (Homo sapiens, UniProt P41970 1-407)
# T6 sequence: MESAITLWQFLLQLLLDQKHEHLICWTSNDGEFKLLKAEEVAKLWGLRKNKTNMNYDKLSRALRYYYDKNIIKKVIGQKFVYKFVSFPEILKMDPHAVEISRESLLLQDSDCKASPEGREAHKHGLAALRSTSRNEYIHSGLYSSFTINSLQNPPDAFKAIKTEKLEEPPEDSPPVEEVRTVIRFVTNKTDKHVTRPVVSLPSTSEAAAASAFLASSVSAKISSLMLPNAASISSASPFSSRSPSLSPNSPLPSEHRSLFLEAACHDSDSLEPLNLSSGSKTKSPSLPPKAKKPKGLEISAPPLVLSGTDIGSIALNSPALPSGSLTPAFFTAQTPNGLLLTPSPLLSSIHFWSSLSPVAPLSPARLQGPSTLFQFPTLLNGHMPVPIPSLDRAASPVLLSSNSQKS
# Procedure, shortened: as §1
sequence,measurement,setting,value
AATTAC,binding signal,[1],"1.24 fold enrichment (6-mer frequency, TF over GST control)"
same,binding signal,[2],"1.19 fold enrichment (6-mer frequency, TF over GST control)"
same,binding signal,[3],"1.26 fold enrichment (6-mer frequency, TF over GST control)"
same,binding signal,[4],"1.25 fold enrichment (6-mer frequency, TF over GST control)"
same,binding signal,[5],"1.26 fold enrichment (6-mer frequency, TF over GST control)"
same,binding signal,[6],"1.33 fold enrichment (6-mer frequency, TF over GST control)"
same,binding signal,[7],"1.35 fold enrichment (6-mer frequency, TF over GST control)"
same,binding signal,[8],"1.35 fold enrichment (6-mer frequency, TF over GST control)"
same,binding signal,[9],"1.24 fold enrichment (6-mer frequency, TF over GST control)"
